LmPK inh – LmPK (Leishmania mexicana) enzyme inhibition. purified LmPK, Kinase-Glo ATP luminescence, 1 h. Potency, µM (titrated, usually from 57.5 µM), without a hit: at the highest dose activity change, negative = inhibition, most hits filed as inhibitors. hit rate 0.37% among 290,000. AID 1721; further: potency means the concentration at half of the fitted maximal effect; on the % scale 0 is the no-effect control and ±100 the full control effect
Target sequence (Q27686 whole entry, looked up): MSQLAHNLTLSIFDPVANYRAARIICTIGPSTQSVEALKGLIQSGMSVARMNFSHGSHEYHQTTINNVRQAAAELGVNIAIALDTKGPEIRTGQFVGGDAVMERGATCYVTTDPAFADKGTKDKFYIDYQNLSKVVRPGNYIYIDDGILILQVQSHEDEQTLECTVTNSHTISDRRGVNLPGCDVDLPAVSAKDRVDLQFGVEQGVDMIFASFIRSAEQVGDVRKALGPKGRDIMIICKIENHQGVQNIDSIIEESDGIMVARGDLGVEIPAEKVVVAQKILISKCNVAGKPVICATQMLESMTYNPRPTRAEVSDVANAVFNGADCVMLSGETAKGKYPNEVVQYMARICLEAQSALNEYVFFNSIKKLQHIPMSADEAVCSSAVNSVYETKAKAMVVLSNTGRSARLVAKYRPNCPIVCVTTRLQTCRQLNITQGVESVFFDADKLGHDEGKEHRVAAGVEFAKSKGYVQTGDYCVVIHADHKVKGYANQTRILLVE
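Screened at intermediate enzyme activity to detect both inhibitors and activators: LmPK at 0.1 nM, with a 0.5 nM enzyme column as activation reference. PEP 0.5 mM, ADP 0.1 mM; ATP detected by luminescence after 1 h.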
Giardia FBPA inh – Giardia lamblia aldolase inhibition; A8B2U2; purified Giardia FBPA; Potency, µM (highest dose often 59.6 µM), without a hit: at the highest dose activity, negative = inhibition, hits mostly inhibitors; hit rate 0.71% among 290,000; further: potency means the concentration at half of the fitted maximal effect; on the % scale 0 is the no-effect control and ±100 the full control effect; nearly all actives have a fitted effect of over 55% in size
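40 nM FBPA preincubated 10 min at RT with compound (up to 57.5 uM final), then substrate plus GAPDH/TPI/NAD/arsenate coupling and diaphorase/resazurin added. Fluorescence read after 20 min at RT, 525/598 nm.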
Shiga inhibitor – blocks Shiga toxin action in Vero cells. inhibition, % at 38.7 µM. AID 2315. Vero cells, Shiga toxin protein synthesis inhibition reporter. hit rate 9.2% among 290,000; in the data active means inhibition mostly above about 28%, no sharp cut-off; inactive means mostly below about 43%; further: 0% is about no effect
Sm TGR inh – S. mansoni TGR enzyme inhibition | Q962Y6 | hit rate 3% among 360,000 | AID 485364 | purified TGR, DTNB reduction, TNB absorbance 405 nm | Potency, µM (titrated, usually from 114 µM), for inactives: at the top dose activity change, negative = inhibition, hits mostly inhibitors; further: potency means the concentration at half of the fitted maximal effect; on the % scale 0 is the no-effect control and ±100 the full control effect; nearly all actives have a fitted effect of over 60% in size
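First, TGR (20 nM dispensed) and NADPH were mixed with compound. Second, a 15 min room-temperature incubation followed. Third, further NADPH and then DTNB were added to start the reaction. Finally, TNB absorbance was monitored kinetically.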
CHX counter – counter-screen for Shiga toxin inhibitors: cycloheximide protein synthesis inhibition | cell reporter, cycloheximide protein synthesis inhibition counterscreen | max response, % | hit rate 12% among 300,000 | AID 2314; in the data active means max response mostly above about 13%, no sharp cut-off; inactive means mostly below about 14%; further: read at 38.3 µM for the half of the compounds with a filed dose; 0% is about no effect
TbPYK inhibitor – inhibitors of Trypanosoma brucei pyruvate kinase. TbPYK enzyme, Kinase-Glo Plus ATP luminescence, 45 min. Potency, µM (top dose mostly 76.8 µM), without a hit: at the top dose activity, negative = inhibition, hits mostly inhibitors. hit rate 0.12% among 410,000. AID 624173; further: potency means the concentration at half of the fitted maximal effect; on the % scale 0 is the no-effect control and ±100 the full control effect; nearly all actives have a fitted effect of over 50% in size
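Screened from lowest to highest concentration, compounds were pinned into TbPYK/substrate mixtures, and ADP (130 uM final) was added. Plates sat at room temperature for 45 min prior to Kinase-Glo Plus detection by luminescence.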
An asterisk follows results filed as active; ? = inconclusive; nt = no result shown; + = active, no number; [ ] = another dose, or the depositor's remark. Many of the other results were omitted from the sample, so hits are more common in it than they were. Unless noted, the call rests on the fitted dose curve; in most records, active means well fitted curve in the direction sought with a large enough effect; inconclusive means small, poorly fitted or top-dose-only effect, or another doubt; inactive means no such curve, though single readings can be large; an effect the other way counts as inactive or inconclusive.

SMILES	LmPK inh	Giardia FBPA inh	Shiga inhibitor	Sm TGR inh	CHX counter	TbPYK inhibitor
COc1ccc(-c2cc(C(=O)O)no2)cc1	3%	-8%	1	26%	4	3%
CCN(CC)CCNC(=O)Cn1ncc2c3ccccc3n(Cc3ccc(Cl)cc3)c2c1=O	nt	nt	nt	2%	nt	0%
O=C(Nc1ccccc1)Nc1cc([N+](=O)[O-])ccc1F	0%	0%	29	4%	6	-2%
CCn1nnc(NC(=O)c2cccc(-c3cc4ccccc4oc3=O)c2)n1	0%	6%	73*	-6%	40*	-4%
CC(C)(C)NCC(O)COc1ccc(NC(=O)NC2CCCCC2)cc1 (configuration not stated)	nt	nt	nt	nt	nt	2%
COCCCNC(=S)NCCc1ccc(F)cc1	-2%	-1%	45*	1%	26	-4%
O=C(NNc1ccc([N+](=O)[O-])cc1)c1ccccc1Cl	1%	-5%	5	?	6	2%
COC(=O)c1ccc(/C=N/Nc2nc(C)c(C)s2)cc1	-7%	2%	97*	-25%	63*	-8%
Cc1c(/C=N/NC(=O)c2sc3ccccc3c2Cl)cnn1C	0%	-1%	14	2%	13	-3%
O=c1[nH]c(O)c(N=Nc2ccc3c(c2)OCCO3)c(=O)[nH]1	-25%	-4%	88*	-18%	32*	-4%
COC(=O)c1ccc(C2Nc3cccc4cccc(c34)N2)cc1	-9%	-9%	20	?	8	-3%
CC(=O)N1CCCc2cc(S(=O)(=O)N3CCCCC3)ccc21	nt	nt	nt	-1%	nt	-13%
C[C@@H]1CCN=C(N)S1	nt	-6%	nt	nt	nt	nt
CN(C)C(CNC(=O)CCS(=O)(=O)c1ccccc1)c1ccccc1 (configuration not stated)	1%	9%	15	0%	9	-7%
CCCC(=O)Nc1ccc(NC(=O)c2ccccc2)nc1	?	0%	40*	-1%	21*	-10%
O=C(OCc1ccccc1)c1ccccc1	nt	10%	nt	nt	nt	-5%
Oc1ccccc1-c1ccn[nH]1	nt	nt	nt	nt	nt	1%
O=C(Nc1ccc(Cl)c(S(=O)(=O)N2CCOCC2)c1)C1CCCC1	nt	nt	nt	nt	nt	0%
Cc1ccccc1NC(=O)C1CC(=O)n2ncnc2N1 (configuration not stated)	-1%	-4%	-3	35µM*	-4	-1%
CCCn1nc(NC(=O)c2cccs2)c2cc3cc(C)ccc3nc21	3%	-14%	37*	-10%	25*	-7%
Cc1ccc(-c2nc3ccc(Br)cn3c2Cc2cccc(F)c2)cc1	nt	nt	nt	nt	nt	3%
O=C1CCCC(O)=C1Sc1ccccc1C(=O)O	0%	-8%	11	nt	4	-2%
CCOC(=O)c1cc2c(=O)n3ccccc3nc2n(CCCOC)c1=NC(=O)c1c(-c2c(F)cccc2Cl)noc1C	nt	nt	nt	0%	nt	-2%
CN(C)/C=N/c1sc2c(c1C#N)CCC2	1%	-1%	13	2%	43*	-7%
COc1ccc(NCC(=O)N/N=C(\C)c2cc3ccccc3o2)cc1	2%	-12%	20	-10%	16*	-6%
O=C(NCc1ccc2c(c1)OCO2)c1nc(S(=O)(=O)Cc2ccccc2)ncc1Cl	-2%	nt	32	3.2µM*	27*	5%
COc1ccc(/C=C/C(=O)NC2CC3CCC2C3)cc1 (configuration not stated)	6%	3%	nt	10%	27*	-3%
CN(C)CCCNC(=O)/C(=C/c1ccc(-c2ccc([N+](=O)[O-])cc2)o1)NC(=O)c1ccccc1	-2%	9%	20	0%	-2	3%
C=CC[C@@H]1C=C[C@H](Oc2ccc(C)cc2)[C@H](COC(=O)NCc2cccc3ccccc23)O1	nt	-1%[12.9 µM]	nt	nt	nt	nt
